Drawing on PubChem BioAssay (NCI), this text covers growth for 40 molecules.

This is part of a sample that, as a whole, favours compounds with a hit. Of some 83,000 tested, about 20% had one in any assay.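 The test compound was applied at a single concentration to cells in 96-well plates for 48 hours, and percent growth was recorded.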 Active and inactive are the calls of the source.

The subject of this assay is COLO 205 colon. Kind of assay: NCI-60 one-dose screen, 48 h (100 = growth as untreated, 0 = no growth, -100 = all killed). The settings on record: 10 µM unless noted. As to the method: Cells are grown in 96 well plates and exposed to the test compound for 48 hours. Compounds are tested at a single concentration, which is 10^-5 M for most compounds. The reported endpoint is percent growth (GI% or GIPRCNT), where numbers from 0 - 100% represent growth inhibition, and numbers from -100% - 0 represent cell death. For example, a value of 40 represents 60% growth inhibition. A value of 0 means no net growth occurred over the course of the experiment. A value of -40 indicates 40% of cells at the beginning of the experiment died by the end of the experiment. A value of -100 means all cells are dead at the end of the experiment.
NCI-60 Human Tumor Cell Lines Screen was performed using the standard one-dose NCI protocol, which is described in more detail at https://dtp.cancer.gov/discovery_development/nci-60/default.htm.
Compounds with GIPRCNT values below 10 were considered active. Activity score was based on GIPRCNT using the following formula: […]
Score is 0 for GIPRCNT values of 100 or above, 50 for GIPRCNT values of 0, and 100 for GIPRCNT values of -100.
Regarding `Cc1cc(NS(=O)(=O)c2ccc(NC(=O)CSc3nc4ccccc4c(=O)n3-c3ccccc3)cc2)no1`, the growth is 106% (inactive).

On to `COc1ccc(C(=O)c2c(N)c(C#N)cn2-c2ccc(Cl)cc2Cl)cc1`, for which the growth was 109% (inactive).

With `CCN(CC)CCOc1ccc(C(=C(c2ccccc2)C2CCCC2)c2ccc(OCCN(CC)CC)cc2)cc1`, the growth is -83.9% (active).

On to `CC(=O)OCCCCN1C=C/C(=C\C(=O)n2ccc3ccccc32)c2ccccc21`, for which the growth is 108% (inactive).

In the case of `CC(C)NC(=O)c1cc(-c2ccc(NC(=O)Nc3ccc(F)cc3)cc2)nc2cccnc12`, the growth was 118% (inactive).

For the molecule `CN1CCN(Cc2ccc(NC(=O)c3cncc(C#Cc4cnc5ccc(NCCO)nn45)c3)cc2C(F)(F)F)CC1`, the growth was -82.3% (active).

For `Cn1ncc2c(C(=O)c3ccc(F)cc3)nc(C(C)(C)C)nc21`, the growth is 108% (inactive).

As to `COc1cc2oc(-c3cccc(NC(=O)[C@@H](N)C(C)C)c3)cc(=O)c2c(OC)c1OC`, the growth was 111% (inactive).

As to `C#C[C@]1(O)CC[C@H]2[C@@H]3CC=C4c5sc(N(C)c6ccccc6)nc5CC[C@]4(C)[C@H]3CC[C@@]21C`, the growth was 66.8% (inactive).

On to `Cc1ccc2c(n1)C(=O)C(Cl)=C(Nc1ccc(C(=O)OC(C)(C)C)cc1)C2=O`, for which the growth is -46.1% [9.25 µM] (active).

For `O=C1Nc2ccccc2/C1=C/c1ccc(OCC(=O)c2ccccc2)cc1`, the growth was 117% (inactive).

For `O=C(O)c1ccc(-n2c(=O)n(-c3cccc(C(F)(F)F)c3)c(=O)c3cc(-c4ccc(F)cc4F)ccc32)cc1`, the growth was 65.1% (inactive).

Consider `COc1cc(/C=N\NC(=O)c2ccc3nc(-c4ccc(Br)cc4)[nH]c3c2)cc(OC)c1OC`, for which the growth is 32.5% (inactive).

In the case of `CC1=C(C)C(=O)C(Nc2ccc3c(c2)OCCO3)=C(Br)C1=O`, the growth was 126% (inactive).

For `O=C(CSc1nc2ccccc2c(=O)n1-c1ccccc1)Nc1ccc(S(=O)(=O)Nc2nccs2)cc1`, the growth is 103% (inactive).

As to `COc1ccc2[nH]cc(-c3nc(N)nnc3-c3cn(C)c4ccc(Br)cc34)c2c1`, the growth is 20% (inactive).

Consider `COC(=O)[C@@H](Cc1c[nH]c2ccccc12)NC(=O)CCCCOc1cc(O)c2c(=O)cc(-c3ccccc3)oc2c1`, for which the growth is 90.4% (inactive).

`Nn1c(=O)n(-c2cccc(C(F)(F)F)c2)c(=O)c2cc(-c3ccc(F)cc3F)ccc21`: the growth was 65.2% (inactive).

Regarding `O=[N+]([O-])c1ccc(NC(=S)NNC(=S)Nc2ccc(Br)cc2)cc1`, the growth is 112% (inactive).

`Cc1nc(N)sc1-c1csc(Nc2ccc(C(F)(F)F)cc2)n1`: the growth was 19.6% (inactive).

Regarding `CN1CCC[C@]2(C)[C@H]3CC[C@@H]4[C@@H]5[C@H]6OC[C@@]5(CCC6(C)C)CC[C@@]4(C)[C@]3(C)CC[C@H]2C1(C)C`, the growth was -8.01% (active).

As for `CCCCCCOC(=O)c1cc(-c2ccc(F)cc2)nc2ccccc12`, the growth was 107% (inactive).

Regarding `Cc1cc2nc(C(Cl)Cl)nc(-c3ccc(S(=O)(=O)N(C)C)cc3)n2n1`, the growth is 25.2% (inactive).

`COc1cc2cc(Oc3ccc(NC(=O)Nc4ccc(F)c(C(F)(F)F)c4)cc3)c(C)nc2cc1OCCN(C)C`: the growth was 117% (inactive).

Consider `COc1ccc(Cn2cc(C#N)c(N)c2C(C)=O)cc1`, for which the growth is 111% (inactive).

Regarding `C/C(=C(\c1ccc(O)cc1)c1ccc(OCCN2CCCCCC2)cc1)c1ccc(Cl)cc1`, the growth is -63.4% (active).

On to `CCOC(=O)c1cccc(NC2=C(Cl)C(=O)C(C)=C(C)C2=O)c1`, for which the growth was 122% (inactive).

As to `Cc1ccc(/C=N/Nc2nc(Nc3ccccc3)nc(Nc3ccc(S(N)(=O)=O)cc3)n2)cc1`, the growth was 83.9% (inactive).

As to `CC[C@]12C=CCN3CC[C@@]4(c5ccc(OC)cc5N(C)[C@H]4[C@@](O)(C(=O)OC)[C@@H]1OC(=O)CCN1CCc4ccccc4C1)[C@@H]32`, the growth was 74.3% (inactive).

On to `O=C1/C(=C/c2cc(F)cc(F)c2)Cc2cc3c(cc21)OCO3`, for which the growth is -15.2% (active).

For the molecule `C#CCOc1ccc(-c2csc(NC(=O)C=C)n2)cc1NS(=O)(=O)c1cccc2c(N(C)C)cccc12`, the growth was 67.6% (inactive).

As to `COc1cc(C(C)=C(c2ccc(OCCN(C)C)cc2)c2ccc(OCCN(C)C)cc2)ccc1F`, the growth is 104% (inactive).

With `O=C(CSc1nc2ccccc2c(=O)n1-c1ccccc1)N/N=C/c1ccc(Oc2ccc(Br)cc2)cc1`, the growth was 44.4% (inactive).

Consider `Cn1cc(-c2cc3ncnc(Nc4ccc(CC(=O)Nc5nc(C(C)(C)C)cs5)cc4)c3s2)cn1`, for which the growth was 65.8% (inactive).

Take `CN1CCN(Cc2ccc(/C=N/Nc3ccnc4cc(Cl)ccc34)cc2)CC1`: the growth is 93.2% (inactive).

For `COc1ccc(-c2c(C(N)=O)c(N)n(Cc3nc4ccccc4[nH]3)c(=O)c2C#N)c(OC)c1`, the growth is 117% (inactive).

Turning to `N#C/C(=C\c1ccc(-c2ccc(Cl)cc2)o1)C(=O)Nc1ncc(Cc2ccc(Br)cc2)s1`, the growth was 41.1% (inactive).

On to `Cc1ccc(-c2csc(N/N=C/c3cccs3)n2)cc1`, for which the growth is 115% (inactive).

Turning to `O=C(Nc1cccc(C(F)(F)F)c1)N1CCN(c2cc(-c3cn(-c4ccccc4)nc3-c3cccc(O)c3)ccn2)CC1`, the growth was 60% (inactive).

Turning to `CC(C)C(/C=C/c1[nH]ncc1-c1cc(Cl)ccc1O)N1CCOCC1` (stereo not given), the growth was 109% (inactive).
